# Assay results as given in PubChem BioAssay (NCI).
# This is part of a sample that, as a whole, favours compounds with a hit. Of some 83,000 tested, about 20% had one in any assay.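 Step 1: grow cells in 96-well plates. Step 2: add test compound at a single concentration. Step 3: incubate 48 h. Step 4: record percent growth.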 Activity calls are given as the source filed them. How the source made its calls: active means growth percent below 10; inactive means the rest.
# System: HL-60(TB) leukemia
# Assay: NCI-60 one-dose screen, 48 h (100 = growth as untreated, 0 = no growth, -100 = all killed)
# Settings: 10 µM unless noted
row,Compound,growth
1,COc1ccc(C(=O)/C=C/c2c(C(F)(F)F)nc3sccn23)cc1OC,-35.6% (active)
2,CCN(CC)Cc1cc(Nc2nc(NC3CCC(N(C)C)CC3)c3ccccc3n2)ccc1OC (stereo not given),69% (inactive)
3,Cc1nn(-c2ccccc2)c(Cl)c1/C=C/C(=O)c1ccc(F)cc1,47.1% (inactive)
4,CC12OC(CC(O)C1O)n1c3ccccc3c3c4c(c5c6ccccc6n2c5c31)C(=O)N(CCN1CCOCC1)C4=O (stereo not given),7.54% (active)
5,C#CCNC(=O)c1cccc2c1cc(C)n2-c1nc2c(c(NCc3ccccc3)n1)CCCC2,0.47% (active)
6,O=C(Nc1ccc(-n2cc(-c3ccncc3)c(-c3ccc(O)c(Cl)c3)n2)cc1)Nc1cccc(Cl)c1Cl,78.8% (inactive)
7,O=S(=O)(Nc1ccc2ccccc2c1)N1CCCCC1,85.1% (inactive)
8,O=C(Nc1cc(Cl)cc(Cl)c1)Oc1c(Cl)c(Cl)c(Cl)c(Cl)c1Cl,60.9% (inactive)
9,Cc1c(CC(=S)N2CCOCC2)nnn1-c1cccc(C(F)(F)F)c1,100% (inactive)
10,CC(OC(=O)Nc1cccc(Cl)c1)C(=O)O (stereo not given),90.2% (inactive)
11,COc1ccc2nc(-n3nc(C)cc3C)c(-n3nc(C)cc3C)nc2c1,104% (inactive)
12,O=c1c(Cc2ccc(F)cc2)cc(-c2ccccc2)nn1C/C(=N/O)c1ccccc1,24.8% (inactive)
13,CC(=O)c1cc2c(o1)C(=O)c1ccccc1C2=O,-36.5% (active)
14,CC[C@]1(O)CC2CN(CCc3c([nH]c4ccccc34)[C@@](C(=O)OC)(c3cc4c(cc3OC)N(C)[C@H]3[C@@](O)(C(=O)OC)[C@H](OC(C)=O)[C@]5(CC)C=CCN6CC[C@]43[C@@H]65)C2)C1 (stereo not given in full),2.87% (active)
15,COC(=O)c1c2c(n3ccccc13)C(=O)c1ccccc1C2=O,58.6% (inactive)
16,COc1ccc2cnc(N)c(C#Cc3cc(C(=O)Nc4ccc(CN5CCN(C)CC5)c(C(F)(F)F)c4)cnc3C)c2c1,95% (inactive)
17,COc1ccc(CNc2nccnn2)cc1,69.9% (inactive)
18,CCc1cccc(Sc2cc(C(=O)N3Cc4ccc(OCCN(C)C)cc4C3)ccc2O)c1,50.3% (inactive)
19,Cn1cccc1-c1nc2c3c(ccc2[nH]1)C(=O)c1ccccc1C3=O,82.3% (inactive)
20,Fc1ccc(Nc2ccnc(N3CCN(c4ccnc5cc(Cl)ccc45)CC3)n2)cc1,15.9% (inactive)

row,Compound,growth
1,Nc1ccc2c(c1)Cc1cc(Cl)c(Cl)cc1-2,53.4% (inactive)
2,CCCCCCCCCCCCNC(=S)N/N=C/c1ccc(Cl)c(Cl)c1,116% (inactive)
3,Cc1ccc2nc(/C=C/c3ccc(N(C)C)cc3)cc(C)c2c1,15.2% (inactive)
4,CCCCCCN(CCCCCC)CCC(=O)Nc1ccc(S(=O)(=O)c2ccc(NC(=O)CCN(CCCCCC)CCCCCC)cc2)cc1,80% (inactive)
5,CCOC(=O)c1c(C)[nH]c2ccc(O)cc12,95.7% (inactive)
6,O=C(NCCNc1nccc(-c2c(-c3cccc(O)c3)nc3sccn23)n1)c1ccccc1O,59.8% (inactive)
7,CN(C)CCCSc1ccccc1NC1=C(Cl)C(=O)C(Nc2ccccc2SCCCN(C)C)=C(Cl)C1=O,-34.8% (active)
8,CCC(OC(=O)CC(C)C)c1ccccc1 (stereo not given),102% (inactive)
9,Cc1nc2cc(Nc3nc(Nc4ccc(F)cc4)nc(-c4ccc(Cl)cc4)n3)ccc2n1Cc1ccccc1,-29.6% (active)
10,CCC(=O)Oc1ccc2ccccc2c1,103% (inactive)
11,CC1CN(C2CCCCC2)C(=O)NC1=O (stereo not given),75.8% (inactive)
12,O=C1Nc2ccc(Br)cc2C1=O,99.6% (inactive)
13,CCCN=C(N)c1ccc(NC(=O)c2ccc(C(=O)Nc3ccc(C(N)=NCCC)cc3)cc2)cc1,77% (inactive)
14,Nc1nc(C(=O)N/N=C/c2ccc(F)cc2)nn1-c1ccc(S(N)(=O)=O)cc1,99.5% (inactive)
15,O=Nc1ccccc1N=O,78.3% (inactive)
16,O=c1c2cccc(F)c2sc2c(N3CCNCC3)nc3ccccc3c12,30.9% (inactive)
17,C=C1C(=O)O[C@H]2[C@H]1CC/C(COC(=O)NCc1cccc(OC)c1)=C\CC[C@@]1(C)O[C@@H]21,-38.6% (active)
18,CC1(C)C(N(O)C(=O)Nc2ccc(Cl)cc2)N(c2ccc(Cl)cc2)C(=O)N1CC(=O)N/N=C/C=C/c1ccc([N+](=O)[O-])o1 (stereo not given),-36% (active)
19,CCCCN(CCC)CCCCCCCCCCN1CCCc2ccccc21,42.2% (inactive)
20,Clc1ccc(-c2nc(C(Cl)Cl)nc3cc(-c4ccccc4)nn23)cc1,5.27% (active)
